Calls of active or inactive are those of the source.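 How the source made its calls, unless noted: active means primary screen hit whose calcium fluorescence ratio, in both repeats, exceeds the weak agonist control mean by 3 SD; inactive means the rest.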
Tested on: transient receptor potential cation channel C4 beta (TRPC4), mouse
Experiment: TRPC4 cation channel opening, second retest – cell-based, second round, Fluo4, HEK293 TRPC4beta/mu-opioid, 1 µM, confirmation (AID 2461;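 active means primary screen active and over 50% activation in each of two duplicate runs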)
Details: Fluo4 calcium fluorescence, at 1 µM; active compounds read high

Row | Compound | outcome
1 | CC(Cc1ccccc1Sc1ccccc1O)N(C)C (centres undefined) | inactive
2 | COc1ccc(OC)c(CN2CCCC(C(=O)c3sccc3C)C2)c1 (centres undefined) | inactive
3 | CCCCc1ncc(CN2CCCC(C(=O)c3ccc(SC)cc3)C2)[nH]1 (centres undefined) | inactive

Tested on: TRPC4 (transient receptor potential cation channel C4 beta), mouse
Experiment: potentiation of DAMGO EC20 TRPC4 response – cell-based, second round, Fluo-4, HEK293 TRPC4beta/mu-opioid, 1 µM, confirmation (AID 2554;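 active means primary screen hit whose fluorescence ratio, in both repeats, exceeds the weak agonist control mean by 3 SD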)
Details: DAMGO EC20, Fluo-4 calcium flux, at 1 µM; active compounds read high

Row | Compound | outcome | potentiation
4 | Cc1ccsc1C(=O)C1CCCN(Cc2ccccc2O)C1 (centres undefined) | inactive | –
5 | COc1ccc(C[C@@H]2c3cc(O)c(OC)cc3CCN2C)cc1O | inactive | –
6 | CCC1=Nc2cc(C(=O)N3CCC4(CC3)OCCO4)ccc2Sc2ccc(C)cc21 | inactive | –
7 | Cc1ccc(CN2C3CCCC2CC(NC(=S)NCc2ccccc2)C3)cc1 (centres undefined) | inactive | –
8 | COc1ccc(Br)cc1CN1CCN(C(=O)Cc2ccccc2)CC1 | inactive | –
9 | CC(C)CN(CC(C)C)c1ccc(C=C2C(=O)NC(=S)NC2=O)cc1[N+](=O)[O-] | inactive | –
10 | CCOC(=O)C1(CCc2ccccc2)CCN(Cc2cccc3c2OCO3)CC1 | inactive | –
11 | COc1ccc(CN2CCCC(C(=O)c3sccc3C)C2)cc1O (centres undefined) | inactive | –
12 | CCN1CCN(Cc2cc(Br)ccc2O)CC1 | – | 19% (active)
13 | CCN(CC)c1ccc([N+](=O)[O-])c2cccnc12 | inactive | –
14 | CN(CCOc1ccc(C=C2C(=O)NC(=O)NC2=O)cc1)c1ccccn1 | inactive | –
15 | CCN(CC)CC(=O)Nc1ccc(Cl)cc1C(=O)c1ccccc1 | inactive | –
16 | COc1cccc(O)c1CN1CCCC(C(=O)c2sccc2C)C1 (centres undefined) | inactive | –
17 | CCC1=Nc2cc(C(=O)N3CCC4(CC3)OCCO4)ccc2Sc2ccc(Br)cc21 | inactive | –
18 | COc1ccc2[nH]cc(CCN(C)C)c2c1 | – | 7% (active)
19 | CC(=O)OC1(c2ccccc2)CCN(C2CCCCC2)CC1C (centres undefined) | inactive | –
20 | CCOC(=O)C1(c2ccccc2)CCN(CC(=O)Nc2ccc(C)cc2)CC1 | inactive | –
21 | COc1ccc(O)c(CN2CCCC(C(=O)c3sccc3C)C2)c1 (centres undefined) | inactive | –
22 | Clc1ccc(OCC#CCN2CCCC2)cc1 | – | 30% (active)

Row | Compound | outcome | potentiation
23 | O=C(c1cccc(C(F)(F)F)c1)C1CCCN(Cc2ccccc2O)C1 (centres undefined) | inactive | –
24 | CCOC(=O)C1(CCc2ccccc2)CCN(Cc2ccco2)CC1 | inactive | –
25 | Nc1ccccc1-[n+]1c(-c2ccccc2)cc(-c2ccccc2)cc1-c1ccccc1 | – | 27% (active)
26 | CCc1nccc2c1[nH]c1ccccc12 | inactive | –
27 | CCOC(=O)C(O)(c1ccc(NC(=S)NC(=O)c2ccc(Cl)cc2Cl)c(C)c1)C(F)(F)F (centres undefined) | inactive | –
28 | COc1ccc(OC)c(N2Cc3ccccc3C2=N)c1 | inactive | –
29 | CCOc1c(Cl)cc(CNC(C)C(O)c2ccccc2)cc1OC (centres undefined) | inactive | –
30 | Cc1cccc(N2CCc3c2nc2ccccc2c3N)c1 | inactive | –
31 | COc1ccc(C)cc1NC1=NC(C)(C)CS1 | inactive | –
32 | N=c1n(CCO)c2ccccc2n1Cc1ccccc1 | inactive | –
33 | CCc1ccc(OCCCN=C(C)c2c(O)n(C)c(=O)n(C)c2=O)cc1 | inactive | –
34 | O=C(CN1CCCC1)Nc1ccc(Cl)cc1C(=O)c1ccccc1 | inactive | –
35 | O=C(c1ccc(Cl)cc1)C1CCCN(C2CCSCC2)C1 (centres undefined) | inactive | –
36 | Cc1ccc(C2CN(C)CC2C(=O)c2ccc(F)cc2)cc1 (centres undefined) | inactive | –
37 | O=C(Cc1ccccc1)N1CCN(Cc2cccc(Br)c2)CC1 | inactive | –
38 | Cc1cccc(N=Cc2c(O)n(-c3ccccc3C)c(=O)[nH]c2=O)c1 | inactive | –
39 | CC(Cc1ccccc1Sc1ccccc1O)N(C)C (centres undefined) | inactive | –
40 | COc1ccc(OC)c(CN2CCCC(C(=O)c3sccc3C)C2)c1 (centres undefined) | inactive | –
41 | CCCCc1ncc(CN2CCCC(C(=O)c3ccc(SC)cc3)C2)[nH]1 (centres undefined) | inactive | –

Tested on: TRPC4 beta (transient receptor potential cation channel C4), mouse
Experiment: potentiation of DAMGO EC20 TRPC4 response – cell-based, Fluo-4, HEK293 TRPC4beta/mu-opioid, confirmation (AID 2555)
Details: DAMGO EC20, Fluo-4 calcium flux, at 10 µM; active compounds read high

Row | Compound | outcome | potentiation
42 | Cc1ccsc1C(=O)C1CCCN(Cc2ccccc2O)C1 (centres undefined) | inactive | –
43 | COc1ccc(C[C@@H]2c3cc(O)c(OC)cc3CCN2C)cc1O | inactive | –
44 | CCC1=Nc2cc(C(=O)N3CCC4(CC3)OCCO4)ccc2Sc2ccc(C)cc21 | inactive | –
45 | Cc1ccc(CN2C3CCCC2CC(NC(=S)NCc2ccccc2)C3)cc1 (centres undefined) | inactive | –
46 | COc1ccc(Br)cc1CN1CCN(C(=O)Cc2ccccc2)CC1 | inactive | –
47 | CC(C)CN(CC(C)C)c1ccc(C=C2C(=O)NC(=S)NC2=O)cc1[N+](=O)[O-] | inactive | –
48 | CCOC(=O)C1(CCc2ccccc2)CCN(Cc2cccc3c2OCO3)CC1 | inactive | –
49 | COc1ccc(CN2CCCC(C(=O)c3sccc3C)C2)cc1O (centres undefined) | inactive | –
50 | CCN1CCN(Cc2cc(Br)ccc2O)CC1 | – | 22% (active)
51 | CCN(CC)c1ccc([N+](=O)[O-])c2cccnc12 | inactive | –
52 | CN(CCOc1ccc(C=C2C(=O)NC(=O)NC2=O)cc1)c1ccccn1 | inactive | –
53 | CCN(CC)CC(=O)Nc1ccc(Cl)cc1C(=O)c1ccccc1 | inactive | –
54 | COc1cccc(O)c1CN1CCCC(C(=O)c2sccc2C)C1 (centres undefined) | inactive | –
55 | CCC1=Nc2cc(C(=O)N3CCC4(CC3)OCCO4)ccc2Sc2ccc(Br)cc21 | inactive | –
56 | COc1ccc2[nH]cc(CCN(C)C)c2c1 | inactive | –
57 | CC(=O)OC1(c2ccccc2)CCN(C2CCCCC2)CC1C (centres undefined) | inactive | –
58 | CCOC(=O)C1(c2ccccc2)CCN(CC(=O)Nc2ccc(C)cc2)CC1 | inactive | –
59 | COc1ccc(O)c(CN2CCCC(C(=O)c3sccc3C)C2)c1 (centres undefined) | inactive | –
60 | Clc1ccc(OCC#CCN2CCCC2)cc1 | inactive | –

Row | Compound | outcome | potentiation
61 | O=C(c1cccc(C(F)(F)F)c1)C1CCCN(Cc2ccccc2O)C1 (centres undefined) | inactive | –
62 | CCOC(=O)C1(CCc2ccccc2)CCN(Cc2ccco2)CC1 | inactive | –
63 | Nc1ccccc1-[n+]1c(-c2ccccc2)cc(-c2ccccc2)cc1-c1ccccc1 | inactive | –
64 | CCc1nccc2c1[nH]c1ccccc12 | inactive | –
65 | CCOC(=O)C(O)(c1ccc(NC(=S)NC(=O)c2ccc(Cl)cc2Cl)c(C)c1)C(F)(F)F (centres undefined) | – | 31% (active)
66 | COc1ccc(OC)c(N2Cc3ccccc3C2=N)c1 | inactive | –
67 | CCOc1c(Cl)cc(CNC(C)C(O)c2ccccc2)cc1OC (centres undefined) | inactive | –
68 | Cc1cccc(N2CCc3c2nc2ccccc2c3N)c1 | inactive | –
69 | COc1ccc(C)cc1NC1=NC(C)(C)CS1 | inactive | –
70 | N=c1n(CCO)c2ccccc2n1Cc1ccccc1 | inactive | –
71 | CCc1ccc(OCCCN=C(C)c2c(O)n(C)c(=O)n(C)c2=O)cc1 | inactive | –
72 | O=C(CN1CCCC1)Nc1ccc(Cl)cc1C(=O)c1ccccc1 | inactive | –
73 | O=C(c1ccc(Cl)cc1)C1CCCN(C2CCSCC2)C1 (centres undefined) | inactive | –
74 | Cc1ccc(C2CN(C)CC2C(=O)c2ccc(F)cc2)cc1 (centres undefined) | inactive | –
75 | O=C(Cc1ccccc1)N1CCN(Cc2cccc(Br)c2)CC1 | inactive | –
76 | Cc1cccc(N=Cc2c(O)n(-c3ccccc3C)c(=O)[nH]c2=O)c1 | – | 28% (active)
77 | CC(Cc1ccccc1Sc1ccccc1O)N(C)C (centres undefined) | inactive | –
78 | COc1ccc(OC)c(CN2CCCC(C(=O)c3sccc3C)C2)c1 (centres undefined) | inactive | –
79 | CCCCc1ncc(CN2CCCC(C(=O)c3ccc(SC)cc3)C2)[nH]1 (centres undefined) | inactive | –
